For 26 molecules, Potency results are on record in PubChem BioAssay (Tox21).

Where “and” joins values, the source holds several entries; their conditions need not be identical. Equal entries are not always repeated. Inconclusive results are not listed. Calls of active or inactive are those of the source. Unless noted, calls come from the whole dose curve; as a rule, active = well fitted curve in the direction sought with a large enough effect in the repeat runs; inconclusive = weak or mixed curves; inactive = no such curve, though single readings can be large; an effect the other way counts as inactive or inconclusive.

For assay [1], the target named is Progesterone receptor (Homo sapiens) (UniProt P06401). Kind of assay: qHTS assay to identify small molecule antagonists of the progesterone receptor (PR) signaling pathway (AID 1346795; active = well fitted inhibition curve with a large enough effect in the signal ratio in the repeat runs, not every such curve was filed as active; the % refers to the signal ratio; note: potency is the fitted concentration of half-maximal effect). The conditions noted are these: PR-UAS-bla HEK293T, beta-lactamase FRET ratio, 16 h; series mostly up to 92.4 µM. In a few lines: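 Antagonist mode: compounds tested against 1 nM (final) promegestone stimulation in HEK293T cells expressing PR-UAS-bla reporter, 16 hr at 37C, 5% CO2; beta-lactamase activity detected via B/G FRET substrate after 2 hr at room temperature.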
Background: In qHTS, concentration-response curves come from the screen itself.

Assay [2] can be described thus: qHTS assay to identify small molecule antagonists of the progesterone receptor (PR) signaling pathway - cell viability counter screen (AID 1346798). Note: nearly all actives have a fitted effect of over 50% in size. Note: potency is the fitted concentration of half-maximal effect. The conditions noted are these: PR-UAS-bla HEK293T viability, CellTiter-Glo luminescence, 16 h; series mostly up to 92.4 µM. In a few lines: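 Counter screen for cytotoxicity: viability of PR-UAS-bla HEK293T cells was measured with CellTiter-Glo luminescence following 16 hr compound exposure in the presence of R5020.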

The nature of assay [3]: qHTS assay to identify small molecule agonists of the progesterone receptor (PR) signaling pathway - cell viability counter screen (AID 1346799; calls by dose curve; note: nearly all actives have a fitted effect of over 45% in size; note: potency is the fitted concentration of half-maximal effect). The conditions noted are these: PR-UAS-bla HEK293T viability, CellTiter-Glo luminescence, 16 h; series mostly up to 92.4 µM. The method, boiled down:
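Cells (PR-UAS-bla HEK293T) are plated at 3,000/well in 2% charcoal-stripped FBS medium, rested 6 hr, dosed and incubated 16 hr at 37C. CellTiter-Glo is then added and luminescence measured after 30 min at room temperature.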

Assay [4] is described as follows: qHTS assay to identify small molecule antagonists of the TGF-beta/Smad signaling pathway - cell viability counter screen (AID 1346824). Note: nearly all actives have a fitted effect of over 50% in size. Note: potency is the fitted concentration of half-maximal effect. The conditions noted are these: SBE-bla HEK293T viability, CellTiter-Glo luminescence; series mostly up to 76.8 µM. In a few lines:
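SBE-bla HEK 293T cells, incubated overnight, then compound plus 0.25 ng/mL TGF-beta1 (stock added) for 5 hr at 37 C. Viability was read in the same wells by CellTiter-Glo luminescence after 30 min at room temperature.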

Assay [5] in a line: qHTS assay to identify small molecule agonists of the TGF-beta/Smad signaling pathway - cell viability counter screen (AID 1346829). Note: nearly all actives have a fitted effect of over 45% in size. Note: potency is the fitted concentration of half-maximal effect. The conditions noted are these: SBE-bla HEK293T viability, CellTiter-Glo luminescence, 5 h; series mostly up to 76.8 µM. In a few lines:
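HEK 293T SBE-bla line, 5 hr compound exposure at 37 C, multiplexed CellTiter-Glo viability read by luminescence.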

Assay [6] is described as follows: qHTS assay to identify small molecule agonists of the TGF-beta/Smad signaling pathway (AID 1346859; active = well fitted activation curve with a large enough effect in the signal ratio in the repeat runs, not every such curve was filed as active; the % refers to the signal ratio). The conditions noted are these: SBE-bla HEK293T, TGF-beta/Smad beta-lactamase reporter, 5 h; series mostly up to 76.8 µM. In a few lines:
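Reporter line: HEK 293T with stably integrated SBE-controlled beta-lactamase. Compound exposure lasts 5 hr at 37 C and 5% CO2; substrate loading follows for 2 hr at room temperature, with emission read at 460 and 530 nm.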

Assay [7] addresses Thyrotropin-releasing hormone receptor (Homo sapiens) (UniProt P34981). Kind of assay: qHTS assay to identify small molecule agonists of the thyrotropin-releasing hormone receptor (TRHR) signaling pathway (AID 1346891; calls by dose curve; note: potency is the fitted concentration of half-maximal effect;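 for activation: HEK293 cells expressing TRHR with calcium dye readout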). The conditions noted are these: TRHR-HEK293 calcium fluorescence, agonist mode; series mostly up to 57.6 µM. In a few lines:
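Cells: TRHR-Hek293, seeded and incubated 18 h. Dye loading: 2 h at 37 °C. Compound added from DMSO stock by pin tool. Read-out: kinetic calcium fluorescence over 3 min.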

Assay [8] in a line: Human pregnane X receptor (PXR) small molecule agonists, qHTS cell viability counter screen (AID 1346977). Note: nearly all actives have a fitted effect of over 50% in size. Note: potency is the fitted concentration of half-maximal effect. The conditions noted are these: PXR-Luc HepG2 viability, CellTiter-Fluor, 24 h; series mostly up to 92.4 µM. In a few lines: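 Cytotoxicity counter screen run in the same wells as the PXR luciferase assay, using PXR-Luc HepG2 cells in charcoal-stripped serum medium. Viability: CellTiter-Fluor fluorescence after 24hr compound treatment.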

Assay [9] has as its target Progesterone receptor (Homo sapiens) (UniProt P06401). Kind of assay: qHTS assay to identify small molecule agonists of the progesterone receptor (PR) signaling pathway (AID 1346784; calls by dose curve; note: nearly all actives have a fitted effect of over 30% in size). The conditions noted are these: PR-UAS-bla HEK293T, beta-lactamase FRET ratio, 16 h; series mostly up to 92.4 µM. In a few lines: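 Cells (PR-UAS-bla HEK 293T, GripTite) were plated in assay medium containing 2% charcoal-stripped FBS and incubated 6 hr. Test compounds in DMSO were added for 16 hr at 37C. FRET substrate was then loaded for 2 hr at room temperature before fluorescence reading.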

For assay [10], the target named is Thyrotropin-releasing hormone receptor (Homo sapiens) (UniProt P34981). Kind of assay: qHTS assay to identify small molecule antagonists of the thyrotropin-releasing hormone receptor (TRHR) signaling pathway (AID 1346877; active = well fitted inhibition curve with a large enough effect in the repeat runs, not every such curve was filed as active). The conditions noted are these: TRHR-HEK293, TRH-induced calcium fluorescence, antagonist mode; series mostly up to 51.3 µM. The method, boiled down:
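Following an 18 h incubation at 37 °C and a 2 h calcium dye load, TRHR-HEK293 cells were exposed to compound (5 min, room temperature) and challenged with TRH, 1 nM final.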

Chain of Progesterone receptor (Homo sapiens) (P06401 whole entry, looked up): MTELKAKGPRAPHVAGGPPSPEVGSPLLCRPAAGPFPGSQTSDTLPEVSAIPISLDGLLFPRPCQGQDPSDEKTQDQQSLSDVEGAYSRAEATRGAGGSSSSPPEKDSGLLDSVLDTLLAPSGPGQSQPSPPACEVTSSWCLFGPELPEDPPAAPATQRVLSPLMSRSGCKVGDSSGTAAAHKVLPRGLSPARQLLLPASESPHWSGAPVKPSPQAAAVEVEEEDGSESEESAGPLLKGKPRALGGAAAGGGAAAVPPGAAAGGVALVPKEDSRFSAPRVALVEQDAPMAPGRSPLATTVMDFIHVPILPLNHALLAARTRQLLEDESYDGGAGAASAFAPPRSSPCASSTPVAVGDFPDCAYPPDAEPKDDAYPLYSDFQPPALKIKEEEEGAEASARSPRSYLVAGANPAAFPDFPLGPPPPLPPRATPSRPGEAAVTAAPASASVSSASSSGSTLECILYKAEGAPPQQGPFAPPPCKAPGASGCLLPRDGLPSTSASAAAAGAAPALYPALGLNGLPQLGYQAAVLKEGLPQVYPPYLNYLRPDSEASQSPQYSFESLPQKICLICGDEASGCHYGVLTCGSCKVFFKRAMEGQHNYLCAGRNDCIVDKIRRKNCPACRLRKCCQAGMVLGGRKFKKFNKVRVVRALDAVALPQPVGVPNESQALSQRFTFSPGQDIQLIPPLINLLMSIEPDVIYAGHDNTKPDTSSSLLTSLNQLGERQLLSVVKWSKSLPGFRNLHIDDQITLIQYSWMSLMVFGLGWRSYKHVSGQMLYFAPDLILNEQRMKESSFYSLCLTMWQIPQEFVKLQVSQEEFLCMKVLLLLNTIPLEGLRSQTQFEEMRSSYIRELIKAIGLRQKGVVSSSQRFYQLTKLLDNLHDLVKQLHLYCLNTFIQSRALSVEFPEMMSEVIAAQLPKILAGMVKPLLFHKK
Chain of Thyrotropin-releasing hormone receptor (Homo sapiens) (P34981 whole entry, looked up): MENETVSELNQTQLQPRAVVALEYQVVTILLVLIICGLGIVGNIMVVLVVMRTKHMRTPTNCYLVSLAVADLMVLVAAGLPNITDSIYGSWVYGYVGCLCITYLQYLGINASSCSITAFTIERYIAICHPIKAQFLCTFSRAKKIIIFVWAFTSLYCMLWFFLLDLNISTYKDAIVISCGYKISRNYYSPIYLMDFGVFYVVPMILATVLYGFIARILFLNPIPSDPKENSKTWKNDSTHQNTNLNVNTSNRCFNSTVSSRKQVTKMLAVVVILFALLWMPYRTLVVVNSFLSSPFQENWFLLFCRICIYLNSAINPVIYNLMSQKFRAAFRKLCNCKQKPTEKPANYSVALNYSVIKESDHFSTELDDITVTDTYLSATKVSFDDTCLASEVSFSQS

For the molecule `CNCc1cc(F)ccc1Oc1ccc(Cl)c(Cl)c1`, the Potency is 61.1 µM (active) in [1], 34.7 µM (active) in [7] and 61.1 µM (active) in assay [8]. Moreover, the Potency entry in [2], in assay [3], in assay [4], in [5] and in [6] was “inactive” throughout.
With `N#CC1(c2ccc(F)cc2)CCC(=O)CC1`, the Potency result in assay [9], in assay [3], in [4], in assay [5], in assay [6] and in assay [10] was “inactive” throughout. For the same molecule, the Potency entry in assay [7] and in assay [8] was “inactive” in each case.
On to `O=c1[nH]sc2cc(Cl)ccc12`, for which the Potency result in assay [9], in [3], in assay [4], in assay [5], in assay [6] and in assay [10] was “inactive” throughout. Besides, the Potency result in [7] was “inactive”.
As for `S=c1[nH]c2ccccc2s1`, the Potency entry in assay [9], in assay [4], in [5], in [6], in [10] and in assay [7] was “inactive” throughout.
Consider `C=C(C)C(=O)OCC[N+](C)(C)C`, for which the Potency entry in assay [9], in assay [3], in assay [4], in assay [5], in assay [6] and in [8] was “inactive” in each case.
`Oc1ccc(Cl)cc1Sc1cc(Cl)ccc1O`: the Potency was 7.68 µM (active) and 9.44 µM (active) in [1]; 54.4 µM (active) in assay [2]; 15.3 µM (active) in [8]. For the same molecule, the Potency entry in [3], in [4] and in assay [6] was “inactive” in each case.
Take `CC(C)C(C)(C)C(C)(C)C(C)(C)S`: the Potency result in assay [9], in assay [4], in assay [5], in assay [6], in [10] and in [7] was “inactive” each time. Further, the Potency result in assay [8] was “inactive”.
As for `Cc1ccc2oc(CN(Cc3ccccc3)C(=O)Nc3c(F)cc(F)cc3F)c(-c3ccc(Cl)cc3)c2c1`, the Potency entry in assay [9], in assay [4], in assay [5], in assay [6], in assay [10] and in assay [7] was “inactive” in each case. The Potency result in assay [8] was “inactive”.
Take `CC(C)OC(=O)c1cc2c(OCC(O)CNC(C)(C)C)cccc2[nH]1` (stereo not drawn): the Potency entry in assay [9], in [4], in assay [5], in assay [6], in assay [10] and in [7] was “inactive” throughout.
`O=C1CCCCCN1SSN1CCCCCC1=O`: the Potency entry in assay [9], in assay [2], in assay [6], in [10], in assay [7] and in assay [8] was “inactive” in each case.
Consider `N=C1C=CC(=C(c2ccc(N)cc2)c2ccc(N)cc2)C=C1`, for which the Potency entry in assay [9], in [5], in assay [6], in assay [10] and in assay [7] was “inactive” throughout. Moreover, in [8], the Potency was 8.63 µM (active).
Regarding `CN1CCN(CCC(=O)N2c3ccccc3Sc3ccc(C(F)(F)F)cc32)CC1`, the Potency in assay [1] was 26.6 µM (active); in assay [2], 18.8 µM (active); in assay [3] it was 23.7 µM (active). In addition, the Potency result in assay [4], in [5], in [6], in [10] and in [7] was “inactive” each time.
Turning to `CS(=O)(=O)CCNCc1ccc(-c2ccc3ncnc(Nc4ccc(OCc5cccc(F)c5)c(Cl)c4)c3c2)o1`, the Potency in assay [1] is 7.5 µM (active); in [2], 18.8 µM (active); in assay [3], 15 µM (active); in assay [8], 26.6 µM (active). Further, the Potency entry in assay [4], in assay [10] and in assay [7] was “inactive” each time.
For `O=C(Nc1ccc(Oc2ccc(Cl)cc2)c(Cl)c1)c1cc(I)cc(I)c1O`, in assay [1], the Potency was 23.7 µM (active). Further, the Potency result in assay [4], in assay [5], in assay [6], in assay [10] and in assay [7] was “inactive” in each case.
On to `CCc1cc(SCc2sc(-c3ccc(C(F)(F)F)cc3)nc2CN2CCN(c3ccc(OC)cc3)CC2)ccc1OCC(=O)O`, for which the Potency in assay [1] is 24.3 µM (active); in [2], 4.86 µM (active); in assay [3], 6.11 µM (active). The Potency result in assay [4] and in assay [10] was “inactive” each time.
On to `COc1ccc(CN2CCN(C(c3ccc(F)cc3)c3ccc(F)cc3)CC2)c(OC)c1OC`, for which the Potency in assay [2] is 16.8 µM (active); in [3], 13.3 µM (active); in [4], 16.9 µM (active); in [5], 23.9 µM (active); in assay [8], 26.6 µM (active). In addition, the Potency result in [10] and in assay [7] was “inactive” throughout.
`CCc1cc(Cc2cc(CC)c(N)c(CC)c2)cc(CC)c1N`: the results for the Potency in assay [2], in [3] and in [8] were 68.6 µM (active), 54.5 µM (active) and 27.3 µM (active), respectively. In addition, the Potency result in assay [4], in [5], in [6], in [10] and in assay [7] was “inactive” in each case.
As to `Cc1cc(C2CCCCC2)n(O)c(=O)c1`, the Potency entry in assay [2], in assay [3], in assay [4], in [5] and in assay [6] was “inactive” in each case. Also, in assay [8], the Potency is 26.6 µM (active).
On to `Cc1cc(N)c(S(=O)(=O)O)cc1Cl`, for which the Potency entry in assay [2], in assay [3], in assay [4], in assay [5], in assay [6] and in assay [10] was “inactive” in each case. In assay [7], the Potency result is “inactive”.
On to `CCCCCCCCCCCCCC[P+](CCCC)(CCCC)CCCC` (tested in a mixture with another compound), for which the Potency in assay [2] is 30.8 µM (active); in assay [3], 30.8 µM (active); in [4], 27.7 µM (active); in [5], 31.1 µM (active). In addition, the Potency result in assay [10] and in [7] was “inactive” each time.
Regarding `COc1cccc2c1C(=O)c1c(O)c3c(c(O)c1C2=O)C[C@@](O)(C(=O)CO)C[C@@H]3O[C@H]1C[C@H](N)[C@H](O[C@@H]2CCCCO2)[C@H](C)O1`, the Potency entry in assay [2], in [3], in assay [4], in [5], in assay [6] and in assay [10] was “inactive” each time. Also, the Potency entry in [7] was “inactive”. Besides, the Potency in assay [8] was 1.68 µM (active).
In the case of `O=C(Oc1cccc2cccnc12)c1ccccc1`, the Potency was 4.22 µM (active) in assay [2], 4.73 µM (active) in assay [3] and 3.35 µM (active) in assay [8]. Also, the Potency result in [4], in assay [5], in assay [10] and in assay [7] was “inactive” each time.
`CN(C/C=C/C#CC(C)(C)C)Cc1cccc2ccccc12`: the Potency in assay [2] was 26.6 µM (active); in assay [3], 13.3 µM (active). For the same molecule, the Potency result in [4], in [5], in [6], in [10], in assay [7] and in assay [8] was “inactive” throughout.
Regarding `CC(C)(C)C1CCC(CC2=C(O)c3ccccc3C(=O)C2=O)CC1` (stereo not drawn), the Potency result in [2], in assay [3], in assay [4], in assay [5] and in assay [6] was “inactive” each time. The Potency in assay [8] is 10.6 µM (active).
Turning to `O=[N+]([O-])c1ccccc1Nc1ccccc1`, the Potency entry in assay [2], in [3], in assay [4], in [5], in assay [6] and in [10] was “inactive” in each case. Also, the Potency entry in [7] and in assay [8] was “inactive” in each case.
Consider `NC(=O)N1C(=O)C(C(=O)c2cc(Cl)cs2)c2cc(F)c(Cl)cc21` (stereo not drawn), for which the values for the Potency in assay [2], in [3] and in assay [8] were 30.6 µM (active), 43.3 µM (active) and 54.5 µM (active), respectively. In addition, the Potency result in assay [4], in [5], in [6], in [10] and in assay [7] was “inactive” each time.
